Measured values from PubChem BioAssay AID588494 (NMMLSC, 2011).
The other results are listed elsewhere or left out. Values without a mark were called inactive.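 How the source made its calls: active means response vs DMSO under 50%, meaning signal dropped by over half, treated as fluorescence quencher; inconclusive means no clear call, values can overlap the other calls; inactive means the rest.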

assay: bead-bound aptamer fluorescence quenching artefacts – biochemical, single concentration, cherry pick 2, flow cytometry, artefact control for GRK2 aptamer binding project, confirmation (AID 588494); settings: carboxyfluorescein RNA aptamer beads, at 10 µM, active compounds read low;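 further: labelled aptamer on streptavidin beads without GRK2 as a quench counter-screen; 100% = bead fluorescence of DMSO wells and lower means quenching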

Structure (SMILES)	fluorescence response vs DMSO [%]
CCN1CCN(C(=O)N[C@@H](C(=O)N[C@@H]2C(=O)N3C(C(=O)O)=C(CSc4nnnn4C)CS[C@H]23)c2ccc(O)cc2)C(=O)C1=O	99
COc1ccccc1C(=O)N(Cc1ccc(C)o1)C1CCS(=O)(=O)C1 (stereo not given)	98
CN=C(Nc1cccc(S(=O)(=O)N2CCOCC2)c1)c1ccccc1	110
CCc1nn(CCCN2CCN(c3cccc(Cl)c3)CC2)c(=O)n1CCOc1ccccc1	100
CCOC(=O)C1=C(N)N(c2ccc(C)cc2)C2=C(C(=O)CCC2)C1c1cccs1 (stereo not given)	106
O=C(CCS(=O)(=O)c1ccccc1)NC1CCCC1	94
COc1ccc(Cl)cc1NC(=O)CCS(=O)(=O)c1cc2c(cc1C)NC(=O)CO2	98
CC1Sc2ccc(S(=O)(=O)CCC(=O)NCc3ccccc3Cl)cc2NC1=O (stereo not given)	100
COCCn1c(N)c(NCc2ccccc2)c(=O)[nH]c1=O	103
COc1ccc(Cl)cc1NC(=O)CCS(=O)(=O)c1ccc(Br)cc1	101
O=[N+]([O-])c1ccccc1S(=O)(=O)Nc1cccc2cccnc12	103
CCOCCCNC(=O)c1ccc(CS(=O)(=O)c2cccc(C(F)(F)F)c2)o1	103
COc1cc([N+](=O)[O-])cc([N+](=O)[O-])c1NC(=O)N1CCOCC1	103
CC1CCN(C(=S)NC2CC3CCC2C3)CC1 (stereo not given)	99
O=C(NCCCN1CCCCCC1)c1ccc(N2CCCC2=O)cc1	100
CCOCCc1c(O)nc(SCC(=O)NCc2ccco2)[nH]c1=O	100
O=C(C1CCCN(S(=O)(=O)c2ccc([N+](=O)[O-])cc2)C1)N1CCCCC1 (stereo not given)	103
Cc1ccc(S(=O)(=O)CC(=O)Nc2sc(C)c(C)c2C(N)=O)cc1	103
CCOc1ccc(OCC)c(NC(=O)CCS(=O)(=O)c2ccc(C)cc2)c1	99
CC(=O)c1ccc(N2CCN(C(=O)c3ccc4nc[nH]c4c3)CC2)cc1	102
Cc1nnc(SCC(=O)N2c3ccccc3C(C)(c3ccc(Cl)cc3)CC2(C)C)s1 (stereo not given)	100
COc1cccc(OC)c1C(=O)Nc1ccc(Cc2ccncc2)cc1	98
NC(=O)[C@H]1CC2(CC(c3cccc(NC(=O)[C@H]4CCC(=O)N4)c3)=NO2)CN1C(=O)c1ccccc1C(=O)c1ccccc1 (stereo not given in full)	101
O=C(NC1C2CC3CC(C2)CC1C3)c1ccc(N2CCNCC2)c([N+](=O)[O-])c1 (stereo not given)	101
CCC(C)(C(=O)NC1CCCCC1)N(C)C(=O)c1ccc2c(c1)OCO2 (stereo not given)	103
